Measured values from PubChem BioAssay AID1159580 (chemical genetic matrix, 2015).
Where “and” joins values, the source holds several entries; their conditions need not be identical. Identical values can stand only once. Out of some 5,500 compounds screened, about 2,000 (36%) were called active. Another 18% or so got no clear call; they are omitted. Rule as the data show it: active = normalized growth mostly below about 0.91 (no sharp cut-off); inconclusive = no clear call, values can overlap the other calls; inactive = mostly above about 0.92. Some of the results follow.

Assay: chemical genetic growth profiling, strain panel (AID 1159580);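 also: tested at 20 µM; growth read once vehicle control cultures reached saturation at 30 °C; 1 = growth at the plate median or of vehicle wells; lower values mean less growth of the strain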
Conditions: S. cerevisiae deletion strains, growth OD

Measured: normalized growth

CC1CCCC(C)N1NC(=O)c1ccc(Cl)c(S(N)(=O)=O)c1 (stereo unspecified)
inactive: locus YAL013W, strain DEP1, active compounds read low 1 | locus YAL021C, strain ccr4, active compounds read low 1 | locus YAL026C, strain drs2, active compounds read low 1.03 | locus YAL030W, strain snc1, active compounds read low 0.989 | locus YBL061C, strain skt5, active compounds read low 1.02 | locus YBR009C, strain hhf1, active compounds read low 1.02 | locus YBR021W, strain FUR4, active compounds read low 1.09 | locus YBR023C, strain chs3, active compounds read low 1.01 | locus YBR171W, strain sec66, active compounds read low 1.03 | locus YBR229C, strain ROT2, active compounds read low 0.996 | locus YBR231C, strain swc5, active compounds read low 1.05 | locus YBR279W, strain paf1, active compounds read low 1 | locus YCL011C, strain gbp2, active compounds read low 0.932 | locus YCL016C, strain dcc1, active compounds read low 1.02 | locus YCL029C, strain bik1, active compounds read low 0.974 | locus YCL069W, strain vba3, active compounds read low 1 | locus YCR088W, strain abp1, active compounds read low 1.01 | locus YDL005C, strain med2, active compounds read low 1.01 | locus YDL035C, strain GPR1, active compounds read low 1.01 | locus YDL040C, strain nat1, active compounds read low 1.01 | locus YDL074C, strain BRE1, active compounds read low 0.991 | locus YDL101C, strain DUN1, active compounds read low 0.983 | locus YDL134C, strain PPH21, active compounds read low 1 | locus YDL185W, strain tfp1, active compounds read low 0.964 | locus YDL192W, strain arf1, active compounds read low 0.988 | locus YDR001C, strain nth1, active compounds read low 1.01 | locus YDR069C, strain doa4, active compounds read low 1.01 | locus YDR101C, strain arx1, active compounds read low 0.99 | locus YDR137W, strain rgp1, active compounds read low 1.01 | locus YDR150W, strain NUM1, active compounds read low 0.992 | locus YDR159W, strain sac3, active compounds read low 1.02 | locus YDR162C, strain NBP2, active compounds read low 0.997 | locus YDR195W, strain ref2 1 | locus YDR297W, strain sur2, active compounds read low 1.01 | locus YDR318W, strain mcm21, active compounds read low 1 | locus YDR334W, strain swr1, active compounds read low 1.02 | locus YDR335W, strain msn5, active compounds read low 1.02 | locus YDR388W, active compounds read low 0.998 | locus YDR392W, strain spt3, active compounds read low 1.03 | locus YDR502C, strain sam2, active compounds read low 0.993 | locus YEL003W, strain gim4, active compounds read low 1.02 | locus YEL037C, strain rad23, active compounds read low 1.02 | locus YEL061C, strain CIN8 (second series), active compounds read low 1.01 | locus YEL061C, strain CIN8, active compounds read low 1 | locus YER015W, strain faa2, active compounds read low 1.02 | locus YER016W, strain bim1, active compounds read low 1.02 | locus YER110C, active compounds read low 0.983 | locus YER111C, strain swi4, active compounds read low 1.01 | locus YER155C, strain BEM2 (second series), active compounds read low 1.04 | locus YER155C, strain BEM2, active compounds read low 1 | locus YER167W, strain BCK2, active compounds read low 0.997 | locus YFR010W, strain ubp6, active compounds read low 1.03 | locus YGL078C, strain dbp3, active compounds read low 0.997 | locus YGL086W, strain mad1, active compounds read low 1 | locus YGL167C, strain pmr1, active compounds read low 1.01 | locus YGL173C, strain kem1, active compounds read low 1.03 | locus YGL227W, strain vid30, active compounds read low 1.02 | locus YGL240W, strain doc1, active compounds read low 1.01 | locus YGL248W, strain PDE1, active compounds read low 1 | locus YGL253W, strain hxk2, active compounds read low 1.02 | locus YGR078C, strain PAC10, active compounds read low 0.983 | locus YGR135W, strain pre9, active compounds read low 0.993 | locus YGR229C, strain SMI1, active compounds read low 0.991 | locus YGR252W, strain gcn5, active compounds read low 1.2 | locus YHR013C, strain ard1, active compounds read low 1.01 | locus YHR027C, strain rpn1, active compounds read low 1.01 | locus YHR030C, strain SLT2, active compounds read low 0.998 and 0.962 | locus YHR079C, strain IRE1 (second series), active compounds read low 0.985 | locus YHR079C, strain IRE1, active compounds read low 0.949 | locus YHR094C, strain hxt1, active compounds read low 0.986 | locus YHR129C, strain ARP1, active compounds read low 0.984 | locus YHR142W, strain chs7, active compounds read low 1.01 | locus YHR200W, strain rpn10, active compounds read low 1 | locus YIL066C, strain RNR3, active compounds read low 0.995 | locus YIL073C, strain SPO22, active compounds read low 0.874 | locus YIL125W, strain kgd1, active compounds read low 0.956 | locus YIR030C, strain dcg1, active compounds read low 0.998 | locus YJL092W, strain hpr5, active compounds read low 1.02 | locus YJL095W, strain BCK1 (second series), active compounds read low 1.01 | locus YJL095W, strain BCK1, active compounds read low 0.972 and 0.992 | locus YJL115W, strain asf1, active compounds read low 1.01 | locus YJL129C, strain trk1, active compounds read low 1.03 | locus YJL134W, strain LCB3, active compounds read low 0.993 | locus YJL154C, strain vps35, active compounds read low 1.02 | locus YJL164C, strain tpk1, active compounds read low 1 | locus YJL166W, strain qcr8, active compounds read low 0.989 | locus YJL168C, strain set2, active compounds read low 0.993 | locus YJL187C, strain SWE1 (second series), active compounds read low 0.966 | locus YJR043C, strain POL32, active compounds read low 0.982 | locus YJR066W, strain TOR1, active compounds read low 0.962 | locus YJR075W, strain HOC1, active compounds read low 0.985
